The list is not random: actives were taken first. Their share in the collection is about 0.37%.
Rac1 wt modul: alters GTP binding to wildtype human Rac1. GST-Rac1 beads, fluorescent GTP binding, flow cytometry; actives lie on both sides; 0 = cold GTP competed, 100 = untreated. 190,000 tested, 0.27% active. AID 757. P63000. GTP binding activity (% of control), % at 10 µM;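 active = GTP binding activity at least 20 points away from the 100% control level, either lower or higher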
HRas wt GTP: changes GTP binding to wildtype human HRas; GST-Ras wt beads, Bodipy-FL-GTP binding, flow cytometry; actives lie on both sides; GTP binding activity, % at 10 µM; 190,000 tested, 0.14% active; AID 759;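 active = GTP binding activity at least 20% away from the 100% baseline, either lowered as inhibitor or raised as activator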
Target sequence (P01112 whole entry, looked up): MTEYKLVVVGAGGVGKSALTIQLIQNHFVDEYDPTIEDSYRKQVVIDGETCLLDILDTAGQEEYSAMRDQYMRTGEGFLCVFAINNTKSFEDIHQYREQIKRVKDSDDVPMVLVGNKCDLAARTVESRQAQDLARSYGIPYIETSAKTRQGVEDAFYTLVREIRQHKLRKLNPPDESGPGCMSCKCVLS
Rab7 wt modul: dog Rab7 wildtype GTP binding, inhibitors and activators. GTP binding activity (percent of control), % at 10 µM. 190,000 tested, 0.055% active. AID 758. GST-Rab7 beads, fluorescent GTP binding, flow cytometry; actives lie on both sides; untreated = 100%, excess cold GTP = 0%;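 active = fluorescent GTP binding to Rab7 beads changed by at least 20 points from the 100% baseline, either direction, mostly lower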;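 note: median green fluorescence of bound Bodipy-FL-GTP per Rab7 bead population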
Rab2A wt mod: changes GTP binding to wildtype dog Rab2A, up or down; GST-Rab2 wt beads, Bodipy-GTP binding, flow cytometry; GTP binding activity, % at 10 µM; 190,000 tested, 0.19% active; P61105;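 active = GTP binding activity at least 20 points away from 100%, either lowered or raised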
Cdc42 wt: changes GTP binding to wildtype human Cdc42; P60953; 190,000 tested, 0.2% active; percent activity (GTP binding), % at 10 µM; GST-Cdc42 beads, Bodipy-GTP binding, flow cytometry; actives lie on both sides;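 active = percent activity GTP binding at least 20 points away from the 100% baseline, either down as inhibitor or up as activator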;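 note: median bead fluorescence of bound Bodipy-FL-GTP at 100 nM; below 100% means less GTP binding so inhibitor and above means activator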
Target sequence (P60953 whole entry, looked up): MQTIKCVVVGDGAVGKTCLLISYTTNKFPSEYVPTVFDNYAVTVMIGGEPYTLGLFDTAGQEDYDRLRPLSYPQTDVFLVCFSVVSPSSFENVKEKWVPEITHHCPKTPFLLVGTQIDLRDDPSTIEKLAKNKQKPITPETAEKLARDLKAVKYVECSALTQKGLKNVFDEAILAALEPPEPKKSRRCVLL
Rac1 mut GTP: human Rac1 activated mutant GTP binding change. GST-Rac1 activated beads, fluorescent GTP binding, flow cytometry; actives lie on both sides; 100% means binding = to untreated wells. percent activity (GTP binding), % at 10 µM. 190,000 tested, 0.11% active. AID 764;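 active = GTP binding at least 20 percentage points away from the 100% baseline, in either direction, so actives lie on both sides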
Large screens that a line does not name were inactive; [ ] = another dose, or the depositor's remark.

COc1cc(/C=N/NC(=O)CN(Cc2ccco2)S(=O)(=O)c2ccccc2)ccc1O	Rac1 wt modul 77.0
O=C(CCCCCNc1nc(=S)[nH]c2ccccc12)N1CCN(c2ccccn2)CC1	none
CCCC(=O)Nc1nc(C)c(-c2csc(Nc3cc(OC)ccc3OC)n2)s1	none
CC(C)C(=O)N1CCN(c2ccccc2NC(=O)c2cccc(Cl)c2)CC1	Rac1 wt modul 121.0[activator]
CN(/N=C/c1cccnc1)C1=NS(=O)(=O)c2ccccc21	Rac1 wt modul 69, HRas wt GTP 68, Rab2A wt mod 70, Cdc42 wt 78
CCOC(=O)c1c(NC(=O)C(=O)N/N=C/c2ccc(OCC)cc2)sc2c1CCCCC2	none
S=C(NCCc1ccccc1)NC1CC1	Rac1 wt modul 123[activator]
Cc1ccc(C2CC(c3cccs3)n3nc(N)nc3N2)cc1 (stereo unspecified)	none
CC(C)CCNC(=O)Cc1ccc(Nc2nc(=S)[nH]c3ccccc23)cc1	Rac1 wt modul 73.0, HRas wt GTP 75.0, Rab2A wt mod 75.0
O=C(O)c1ccc(NS(=O)(=O)c2ccc3c(c2)C(=O)c2ccccc2C3=O)cc1	Rac1 wt modul 72.0
Cc1cc(C)cc(OCC(=O)Nc2nonc2NC(=O)COc2cc(C)cc(C)c2)c1	none
CN(C)c1cccc2c(/C=N/O)ccc(N(C)C)c12	none
CCOC(=O)c1cc(C(=O)OCC)c2ccccn2c1=O	HRas wt GTP 79, Rab7 wt modul 76
O=C(O)c1cc(C(=O)O)cc(-c2ccc(/C=c3/sc4nc5ccccc5n4c3=O)o2)c1	Rab2A wt mod 79.0
O=C(Nc1cccc(Cl)c1)Nc1ccnc(-c2cccnc2)n1	Rac1 wt modul 77, HRas wt GTP 67, Rab2A wt mod 67, Cdc42 wt 64
O=C(Nc1ncc(Cc2cccc(C(F)(F)F)c2)s1)c1ccc(-c2cccc([N+](=O)[O-])c2)o1	none
CO/N=C/NC(=O)NOCc1ncc(C(F)(F)F)cc1Cl	Rac1 wt modul 123[activator]
C/C(=N\Nc1cc(C)nc(-c2ccccc2)n1)c1cccc([N+](=O)[O-])c1	Rac1 wt modul 73
COc1ccc(-c2cc(=O)c3c(O)c(OC)c(O)cc3o2)cc1	none
C(=N\N(Cc1ccccc1)c1ccccc1)/c1cccnc1	none
CN(/N=C/C=C/c1ccccc1)C1=NS(=O)(=O)c2ccccc21	Rac1 wt modul 65, HRas wt GTP 68, Rab2A wt mod 72, Cdc42 wt 74
CC(C)(C)CC(=O)NC(=S)NCc1ccco1	Rac1 wt modul 125[activator]
CCCN1C(=O)/C(=C\C=C2/Sc3ccccc3N2CC)SC1=S	Rac1 wt modul 69, HRas wt GTP 68, Rab7 wt modul 77, Rab2A wt mod 74, Cdc42 wt 73, Rac1 mut GTP 75
Cc1sc2nc3c4ccccc4c(NCc4ccco4)nn3c(=O)c2c1C	HRas wt GTP 76, Rab2A wt mod 74, Cdc42 wt 75
CC1(C)Cc2c(sc(NC(=S)NC(=O)c3ccccc3)c2C(=O)O)CO1	Rac1 wt modul 70, HRas wt GTP 67, Rab2A wt mod 69, Rac1 mut GTP 63 (no result: Rab7 wt modul, Cdc42 wt)
O=C(Cc1ccc(Nc2nc(=S)[nH]c3ccccc23)cc1)NC1CCCCC1	Rac1 wt modul 57.0, HRas wt GTP 68.0, Rab2A wt mod 66.0, Cdc42 wt 65.0, Rac1 mut GTP 76.0
O=C(/C=C/c1ccc(Cl)cc1)NC(=S)Nc1ccc(NC(=O)c2ccco2)cc1	none
CCC(Sc1nc(-c2ccccc2)cc(=O)[nH]1)C(=O)O (stereo unspecified)	none
Cc1ccc(C(=O)NC(=S)/C=C2\N(C)c3ccccc3C2(C)C)cc1	none
Cc1ccc(C(=O)Nn2c(O)c(C=C3N=c4ccccc4=N3)sc2=S)cc1	Rac1 wt modul 72.0, HRas wt GTP 73.0, Cdc42 wt 73.0, Rac1 mut GTP 79.0

Assay outcomes deposited in PubChem BioAssay by NMMLSC.
